Shown are actives, neighbours in structure and some others; about 1.2% of the full set was active somewhere.
KAT2A inh = qHTS Assay for Inhibitors of GCN5L2; Histone acetyltransferase KAT2A (Homo sapiens), Q92830; Potency, µM (top dose mostly 58.9 µM), for the others: at the highest dose activity change, negative = inhibition, actives largely listed as inhibitors; hit rate 0.21% among 390,000; GCN5L2 HAT assay, ThioGlo1 CoA-SH fluorescence; also: potency is read from the fitted curve at half-maximal effect
Target sequence (Q92830 whole entry, looked up): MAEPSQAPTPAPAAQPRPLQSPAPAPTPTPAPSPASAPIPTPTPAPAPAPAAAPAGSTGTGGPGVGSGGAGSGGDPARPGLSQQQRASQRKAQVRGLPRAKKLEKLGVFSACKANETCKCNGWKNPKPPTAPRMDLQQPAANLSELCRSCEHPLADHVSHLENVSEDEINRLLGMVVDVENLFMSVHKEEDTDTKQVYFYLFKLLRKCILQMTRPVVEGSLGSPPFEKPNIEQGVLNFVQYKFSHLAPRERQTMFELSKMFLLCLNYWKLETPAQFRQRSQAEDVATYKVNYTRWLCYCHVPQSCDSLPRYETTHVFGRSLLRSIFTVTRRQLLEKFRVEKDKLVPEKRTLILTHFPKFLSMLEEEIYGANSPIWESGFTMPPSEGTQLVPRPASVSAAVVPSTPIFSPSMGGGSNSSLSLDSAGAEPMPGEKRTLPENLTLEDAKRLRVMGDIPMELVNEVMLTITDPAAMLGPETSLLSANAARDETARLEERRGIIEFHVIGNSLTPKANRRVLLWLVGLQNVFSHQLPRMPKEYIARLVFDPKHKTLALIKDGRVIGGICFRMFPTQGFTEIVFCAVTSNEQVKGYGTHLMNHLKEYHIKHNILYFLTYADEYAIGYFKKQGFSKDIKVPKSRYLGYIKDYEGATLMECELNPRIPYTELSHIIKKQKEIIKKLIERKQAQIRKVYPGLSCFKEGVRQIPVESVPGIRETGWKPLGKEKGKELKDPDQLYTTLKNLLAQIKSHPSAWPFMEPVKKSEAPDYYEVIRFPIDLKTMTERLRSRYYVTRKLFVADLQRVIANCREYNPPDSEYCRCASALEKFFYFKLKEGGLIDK
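Free CoA generated was detected with ThioGlo1 (50uM) fluorescence at Ex340nm/Em540nm, read immediately and after 20 min at room temperature. Enzyme, 20 nM in HEPES pH 7.5 buffer, saw compounds 15 min before adding 75uM H3(1-25) peptide and 70uM acetyl-CoA.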
hERG WT inh = qHTS for Inhibitors of KCHN2 3.1: Wildtype qHTS; Voltage-gated inwardly rectifying potassium channel KCNH2 (Homo sapiens), Q12809; U2OS, BacMam KCNH2, thallium flux FluxOr; stronger effect = lower value; activity change, % at 1.84 µM; hit rate 0.37% among 340,000; AID 720551, 2013;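 active = maximum activity change below -70%; inconclusive = maximum activity change between -70% and -50%; inactive = maximum activity change above -50%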
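U2OS cells transduced with wild-type KCNH2 virus are loaded with FluxOr dye for 45 min, and thallium flux is measured in kinetic reads before and after stimulation buffer. Rate constants are normalized to DMSO controls.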
Pin1 inhibitor = qHTS Assay to Find Inhibitors of Pin1; Pin1 FP peptide displacement, HiFluor488, 10 min; Potency, µM (series often up to 115 µM), inactives show top-dose activity, negative = inhibition, hits mostly inhibitors; AID 504891, 2011; hit rate 0.009% among 390,000; active = well fitted inhibition curve with a large enough effect in the polarisation, with a control signal flat, not every such curve was filed as active; inconclusive = small, poorly fitted or top-dose-only effect, or effect the other way, or a change in a side signal; inactive = no such curve, though single readings can be large or run the other way; the % refers to the polarisation; also: potency is read from the fitted curve at half-maximal effect
RGS4 inhibitor = Inhibitors of Regulator of G Protein Signaling (RGS) 4: qHTS. Transcreener GDP fluorescence polarization, RGS4-accelerated GTP hydrolysis. Potency, µM (highest dose often 114 µM), inactives show at the highest dose activity change, negative = inhibition, hits mostly inhibitors. hit rate 0.039% among 390,000. Regulator of G-protein signaling 4 (Homo sapiens), P49798. AID 504845, 2011; also: potency is read from the fitted curve at half-maximal effect; nearly all actives have a fitted effect of over 75% in size
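MLSMR compounds (23 nl, pin-transferred) preincubated 10 min at room temperature with a 500nM (2x) first reagent, then RGS4 at 900nM (2x) plus Transcreener GDP mix added; fluorescence polarization (620/688 nm) read before and after 90 min at 30 °C.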
PGK inhibitor = qHTS Assay to Find Inhibitors of Phosphoglycerate Kinase; PGK/GAPDH coupled, Kinase-Glo luminescence, 60 min; Potency, µM (top dose mostly 57.5 µM), for the others: at the highest dose activity change, negative = inhibition, usual class: inhibitors; hit rate 0.043% among 380,000; also: potency is read from the fitted curve at half-maximal effect; nearly all actives have a fitted effect of over 60% in size
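Recombinant glycosomal PGK reaction used 1,3-bisphosphoglycerate generated in-well by GAPDH (100nM final) in 100mM TEA pH 7.6, 5mM MgCl2, 0.01% Tween-20. After 60 minutes at room temperature, ATP was read by Kinase-Glo Plus luminescence end-point.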
KCNH2 3.1 block = qHTS for Inhibitors of KCHN2 3.1: Mutant qHTS. Potassium voltage-gated channel subfamily H member 2, brain isoform KCNH2 3.1 (human). activity change, % (tested at about 1.8 µM). U2OS KCNH2 3.1, thallium flux FluxOr; stronger effect = lower value. hit rate 0.95% among 340,000;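 active = maximum activity change below -70%; inconclusive = maximum activity change from -70% to -50%; inactive = maximum activity change above -50%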;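 also: thallium influx rate constant from kinetic fluorescence after stimulation buffer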
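Kinetic fluorescence (2 min after stimulation buffer) measures Tl+ influx through KCNH2 3.1 expressed by viral transduction in U2OS cells; the rate constant is normalized against DMSO controls serving as positive and negative references.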
* marks the source's active call; other numbers are inactive results; i = inactive; ? = inconclusive; nt = no result given; [ ] = dose if it differs, or a comment. Unless noted, calls follow the shape of the dose curve; as a rule, active = well fitted curve in the direction sought with a large enough effect; inconclusive = small, poorly fitted or top-dose-only effect, or another doubt; inactive = no such curve, though single readings can be large; an effect the other way counts as inactive or inconclusive. % is scaled to controls: 0 for no effect and ±100 for the full control effect.

SMILES	KAT2A inh	hERG WT inh	Pin1 inhibitor	RGS4 inhibitor	PGK inhibitor	KCNH2 3.1 block
CCc1ccc(NC(=O)CC2C(=O)N(c3cccc(OC)c3)C(=O)N2Cc2ccco2)cc1 (configuration not stated)	3.8%	nt	-9.0%	14.2%	-7.0%	nt
Cc1cc(N/N=C/c2ccccc2Br)nc2ccccc12	-1.2%	-20.7	21.0%	21.4%	7.3%	-82.4*
CCCC(=O)n1nc(-c2cccnc2)nc1NCc1ccccc1	-0.4%	-2.1	?	-25.9%	i	-125.3*
Nc1ccccc1S(=O)(=O)Nc1cccc2cccnc12	-14.0%	nt	1.1%	nt	nt	nt
Cn1c(=O)c2c(n3c4ccccc4nc13)NC(=O)CC2c1ccccc1F (configuration not stated)	0.2%	nt	1.1%	-11.3%	-4.3%	nt
Cc1cc(Cl)c2oc(C(=O)N3CCN(c4ccncc4)CC3)c(C)c2c1	nt	-137.8*	5.5%	15.9%	8.0%	3.3
O=C(CCN1C(=O)c2ccccc2C1=O)NC(=S)Nc1ccccc1	1.3%	-2.4	-0.8%	-45.9%	-1.2%	0.9
O=C(CN1C(=O)COc2ccc(S(=O)(=O)N3CCOCC3)cc21)N1CCN(c2cccc(C(F)(F)F)c2)CC1	-4.0%	nt	-7.5%	4.4%	-2.0%	nt
CCOC(=O)CCC(NC(=O)CCC(=O)NC(CCC(=O)OCC)C(=O)OCC)C(=O)OCC (configuration not stated)	0.3%	1.7	-0.6%	-1.8%	-0.5%	20.8
C[N+]1(CC2COC(c3ccccc3)(C3CCCCC3)O2)CCCCC1 (configuration not stated)	22.4µM*	nt	nt	nt	nt	nt
Cc1cc(OCC(=O)Nc2sc3c(c2C(N)=O)CCCC3)ccc1C(C)C	-6.5%	nt	-8.8%	-18.7%	-4.0%	nt
Cn1c(=O)c(-c2cccc(F)c2)nc2cncnc21	-16.3%	nt	nt	nt	nt	nt
COc1cc(C)c(CN2CCC(Cc3ccccc3)CC2)cc1C	-4.1%	35.9	-6.2%	15.8%	i	-27.6
CCOC(=O)C1(CCc2ccccc2)CCN(C2Cc3ccccc3C2)CC1	-1.3%	?	4.9%	-5.6%	1.5%	-78.9*
Cc1ccc(NC(=O)CSc2nnc(-c3ccncc3)n2N)cc1C	-4.0%	-204.3*	-9.8%	17.3%	-6.1%	-7.2
Cc1ccc(-c2nn(C)c(=O)c3ccccc23)cc1CNC(=O)NC1CCCCC1	1.9%	-142.4*	-8.7%	-40.2%	-9.4%	-165.6*
CC(C)C[C@H]1CN([C@@H](CC(C)C)CN2CCCC2CN2C(=S)NC[C@@H]2Cc2ccc(O)cc2)C(=S)N1CCc1ccccc1 (some centres not stated)	nt	-16.9	-4.4%	5.3%	-8.5%	-8.9
O=c1c2c([N+](=O)[O-])cc([N+](=O)[O-])cc2sn1-c1ccc(Br)cc1	7.08µM*	-3.3	-18.4%	?	1.1%	-15.0
C[C@@H](CN1CCC(Cc2ccccc2)CC1)[C@@H](O)c1ccc(O)cc1	2.8%	36.5	9.3%	2.0%[56.9 µM]	-5.6%	-216.9*
Cc1onc(-c2c(Cl)cccc2Cl)c1C(=O)NN1CCCCCC1	-4.5%	1.0	-9.2%	-0.6%	2.0%	5.1
O=C(c1cc(COc2c(F)cccc2F)on1)N1CCCCCC1	-3.0%	1.0	-3.5%	11.9%	-5.8%	nt
Cc1ccc2onc(CC(=O)N3CCN(c4ccc(F)cc4)CC3)c2c1	-4.2%	nt	-7.5%	-18.7%	-9.5%	nt
CCOC(=O)c1c(C)[nH]c(C)c1S(=O)(=O)N(C)CC(=O)Nc1ccc(C)cc1C	2.7%	nt	-6.8%	12.8%	-6.4%	nt
O=C(Cn1c(=O)oc2cc(S(=O)(=O)N3CCCCC3)ccc21)N1CCCCC1	-9.3%	-21.8	-6.9%	16.4%	2.0%	-106.2*
O=C(Nc1nnc(S(=O)(=O)N2CCCCCC2)s1)c1ccccc1Cl	1.9%	-3.8	-6.7%	-4.5%	-7.0%	-76.2*
SMILES	KAT2A inh	hERG WT inh	Pin1 inhibitor	RGS4 inhibitor	PGK inhibitor	KCNH2 3.1 block
O=C(NC1CCCCCCC1)c1ccc(Br)o1	-1.3%	-11.3	-8.6%	-14.0%	-1.8%	-199.1*
C=CCn1c(CCNC(=O)c2cccs2)nnc1SCC(=O)c1ccc(Cl)cc1	-12.6%	25.7	-1.1%	?	-2.9%	-97.6*
COc1cc2c(cc1OC)-c1cc(Nc3ccc(C(=O)O)cc3)nc(=O)n1CC2	-25.8%	7.2	-19.9%	-6.9%	-18.2%	-93.0*
COc1ccc(CN2CCC(C(=O)Nc3ccc(Oc4cccnc4)cc3)CC2)c(C)c1C	-5.8%	4.8	-15.5%	-12.9%	-2.9%	-74.3*
COc1cccc(CNC(=O)C2CCN(c3nnc(-n4c(C)ccc4C)s3)CC2)c1	-6.5%	nt	4.2%	14.7%	nt	nt
Cc1ccc2cccc(NC(=O)C(C)Oc3ccc(Cl)cc3Cl)c2n1 (configuration not stated)	-10.2%	nt	-3.5%	-3.5%	-0.7%	nt
CCC(Sc1nc(-c2ccccc2)c(C#N)c(=O)[nH]1)C(=O)Nc1cc(C)on1 (configuration not stated)	-4.4%	0.1	-9.2%	9.7%	4.1%[11.5 µM]	-70.7*
N#C/C(=C\c1ccc(-c2ccc(S(=O)(=O)N3CCOCC3)cc2)o1)C(=O)NC1CC1	-7.2%	-1.3	25.4%	-6.7%	6.4%	9.2
O=C(NC1CCCCC1)N1CCC(n2c(=O)[nH]c3ccccc32)CC1	-4.3%	-11.6	-1.4%	-10.8%	-3.2%	-0.1
CN(C)c1ccc(NC(=O)CN2C(=O)c3ccccc3Sc3ccc(C(=O)N4CCCC4)cc32)cc1	-1.7%	nt	4.0%	-37.1%	-4.1%	nt
O=C(CCN1C(=O)c2ccccc2C1=O)NC(=S)Nc1cccc(Cl)c1	-8.7%	-5.9	9.7%	11.5%	-5.2%	-72.3*
C=CCn1c(-c2csc(-c3ccc(Cl)cc3)n2)n[nH]c1=S	-0.5%	-187.3*	5.6%	?	-5.1%	-195.4*
CN1CCN(CC(=O)Nc2c(C(=O)c3ccccc3)oc3ccccc23)CC1	-1.9%	-100.8*	-2.1%	25.8%	i	-105.5*
Cc1sc2c(c1C)c(=O)n(-c1ccc(Cl)cc1)c(=O)n2CC(=O)c1ccccc1	-1.6%	nt	23.6%	5.1%	-10.0%	nt
COc1ccccc1CNC(=O)C1CCCN(c2nnc(-n3c(C)ccc3C)s2)C1 (configuration not stated)	-0.1%	nt	0.2%	-6.6%	-0.1%	nt

Compound activity: PubChem, National Center for Advancing Translational Sciences (NCATS)
